Sfp inh = inhibitors of Bacillus subtilis Sfp phosphopantetheinyl transferase; Q9F4F7; Biochemical Sfp PPTase activity, qHTS; Potency, µM, without a hit: largest response in the series, negative = inhibition, most hits filed as inhibitors; 3.5% of 310,000 active; AID 1490;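 note: the enzyme is Sfp with the accession as filed and its product quenches rhodamine fluorescence; 0% = enzyme reaction without inhibitor and -100% = no enzyme wells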
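Reaction rates are the 30-min fluorescence difference (ex 525, em 598 nm) in wells containing 15 nM Sfp, 5 uM rhodamine-CoA and 12.5 uM BHQ-2-YbbR at pH 7.6 with 10 mM MgCl2.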
PLK1 PBD block = inhibitors of human PLK1 polo-box domain binding. P53350. Plk1 PBD binding of FITC phosphopeptide, fluorescence polarization. Potency, µM, without a hit: max response, negative = inhibition, usual class: inhibitors. 2.8% of 360,000 active. AID 720504; note: series mostly up to about 57 µM; % is set by controls: 0 for no effect and ±100 for the full control effect; nearly all actives have a fitted effect of over 65% in size
JMJD2A Tudor inh = blocks the human JMJD2A Tudor domain. O75164. AID 504339. 4.4% of 390,000 active. Potency, µM (highest dose often 114 µM), for inactives: top-dose activity change, negative = inhibition, actives largely listed as inhibitors. AlphaScreen JMJD2A-Tudor / H3K4me3 peptide binding; note: % is set by controls: 0 for no effect and ±100 for the full control effect; nearly all actives have a fitted effect of over 50% in size
HP1b chromo inh = inhibitors of HP1-beta chromodomain binding to methylated histone tails | P83916 | AlphaScreen HP1-beta / biotin-H3K9me3 peptide binding | Potency, µM (highest dose often 114 µM), without a hit: at the highest dose activity change, negative = inhibition, hits mostly inhibitors | 0.56% of 390,000 active | AID 540317; note: nearly all actives have a fitted effect of over 70% in size
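Compound inhibition of the preformed complex between 50 nM HP1-beta and 50 nM biotinylated H3K9me3 peptide was read by AlphaScreen. Buffer was PBS pH 7.4 with 0.01% Tween-20. Incubations ran 30 min at room temperature, with 10 ug/mL donor/acceptor beads.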
BAZ2B block = inhibitors of human BAZ2B bromodomain; Potency, µM (titrated, usually from 114 µM), without a hit: at the top dose activity change, negative = inhibition, hits mostly inhibitors; AlphaScreen BAZ2B-H3K14Ac peptide displacement; 4.4% of 360,000 active; AID 504333; note: % is set by controls: 0 for no effect and ±100 for the full control effect; nearly all actives have a fitted effect of over 60% in size
Target sequence (Q9UIF8 whole entry, looked up): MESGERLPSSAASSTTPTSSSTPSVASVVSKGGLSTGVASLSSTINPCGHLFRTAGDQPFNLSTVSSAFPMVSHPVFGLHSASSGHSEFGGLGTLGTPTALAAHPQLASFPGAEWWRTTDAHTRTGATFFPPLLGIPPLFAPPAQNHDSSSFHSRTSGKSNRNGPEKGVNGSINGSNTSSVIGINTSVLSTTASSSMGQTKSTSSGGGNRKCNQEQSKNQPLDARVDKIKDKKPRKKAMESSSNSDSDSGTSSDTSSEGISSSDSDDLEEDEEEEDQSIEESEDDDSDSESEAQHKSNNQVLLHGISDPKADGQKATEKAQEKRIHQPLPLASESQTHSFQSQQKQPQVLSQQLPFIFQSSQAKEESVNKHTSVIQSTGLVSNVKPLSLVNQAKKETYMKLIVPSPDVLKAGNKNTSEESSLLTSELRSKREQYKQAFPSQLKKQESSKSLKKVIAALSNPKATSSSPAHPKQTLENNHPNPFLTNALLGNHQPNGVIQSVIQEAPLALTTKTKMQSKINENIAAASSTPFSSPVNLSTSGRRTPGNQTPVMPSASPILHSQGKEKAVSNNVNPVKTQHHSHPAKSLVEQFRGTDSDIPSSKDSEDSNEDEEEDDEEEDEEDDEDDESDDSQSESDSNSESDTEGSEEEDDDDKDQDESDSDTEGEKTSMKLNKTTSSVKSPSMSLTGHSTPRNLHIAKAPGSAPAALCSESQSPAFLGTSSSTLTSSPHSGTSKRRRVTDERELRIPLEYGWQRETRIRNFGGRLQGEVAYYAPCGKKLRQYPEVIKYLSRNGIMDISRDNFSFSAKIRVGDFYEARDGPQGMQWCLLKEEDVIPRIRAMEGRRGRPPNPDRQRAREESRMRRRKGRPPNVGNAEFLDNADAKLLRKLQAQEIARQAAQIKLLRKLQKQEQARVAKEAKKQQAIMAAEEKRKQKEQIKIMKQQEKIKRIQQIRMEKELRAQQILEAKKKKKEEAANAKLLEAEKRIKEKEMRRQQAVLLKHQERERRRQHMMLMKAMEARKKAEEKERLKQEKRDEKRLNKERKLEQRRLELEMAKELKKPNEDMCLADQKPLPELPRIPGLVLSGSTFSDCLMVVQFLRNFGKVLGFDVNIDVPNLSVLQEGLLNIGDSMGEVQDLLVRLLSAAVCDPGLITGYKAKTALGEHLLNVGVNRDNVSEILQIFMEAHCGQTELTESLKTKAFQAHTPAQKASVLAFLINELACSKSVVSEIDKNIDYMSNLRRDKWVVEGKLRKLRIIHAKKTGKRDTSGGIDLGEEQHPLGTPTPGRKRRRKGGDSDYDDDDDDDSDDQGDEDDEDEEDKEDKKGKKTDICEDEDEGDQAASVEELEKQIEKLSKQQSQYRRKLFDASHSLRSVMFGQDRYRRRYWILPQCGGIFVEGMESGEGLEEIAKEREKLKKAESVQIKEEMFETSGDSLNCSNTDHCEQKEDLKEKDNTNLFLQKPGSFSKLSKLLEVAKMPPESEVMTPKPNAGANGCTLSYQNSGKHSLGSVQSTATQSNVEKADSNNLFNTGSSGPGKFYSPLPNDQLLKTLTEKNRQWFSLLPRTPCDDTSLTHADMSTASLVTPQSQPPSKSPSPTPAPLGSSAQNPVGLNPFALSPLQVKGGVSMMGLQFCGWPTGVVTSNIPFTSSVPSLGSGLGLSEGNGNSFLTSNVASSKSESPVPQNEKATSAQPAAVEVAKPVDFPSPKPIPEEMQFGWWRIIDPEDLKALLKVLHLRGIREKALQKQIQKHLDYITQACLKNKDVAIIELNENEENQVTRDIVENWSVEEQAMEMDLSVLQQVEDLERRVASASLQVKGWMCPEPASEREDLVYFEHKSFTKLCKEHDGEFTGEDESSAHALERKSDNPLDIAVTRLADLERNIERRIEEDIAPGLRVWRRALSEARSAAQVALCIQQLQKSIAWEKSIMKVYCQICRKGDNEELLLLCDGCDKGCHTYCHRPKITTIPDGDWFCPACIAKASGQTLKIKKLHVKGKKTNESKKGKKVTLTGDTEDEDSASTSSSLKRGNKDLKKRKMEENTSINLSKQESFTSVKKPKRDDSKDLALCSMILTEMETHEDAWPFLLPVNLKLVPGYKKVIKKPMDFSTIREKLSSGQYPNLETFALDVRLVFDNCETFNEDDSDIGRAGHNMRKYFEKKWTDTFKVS
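BAZ2B (50 nM) with biotin-H3(5-23)K14Ac peptide (50 nM) in PBS pH 7.4, 0.01% Tween-20, preformed 30 min, then compound 30 min at room temperature; top concentration 110uM. AlphaScreen streptavidin donor/nickel chelate acceptor beads (10 ug/mL final), 20 min dark, signal read.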
G9a block = inhibitors of human histone lysine methyltransferase G9a. Q96KQ7. G9a H3K9 monomethylation, AlphaScreen, 2 h. Potency, µM (titrated, usually from 102 µM), inactives show at the highest dose activity, negative = inhibition, actives largely listed as inhibitors. 8.8% of 350,000 active; note: % is set by controls: 0 for no effect and ±100 for the full control effect; nearly all actives have a fitted effect of over 75% in size
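G9a (20 nM) was preincubated 15 min with compound, then reacted 2 h at room temperature with 500 nM biotin-H3K9 peptide and 20 µM SAM. Monomethyl-H3K9 detected by AlphaScreen using anti-H3K9me1 antibody.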
* = called active by the depositor; u = inconclusive; x = not tested or not shown; [ ] = dose if it differs, or a comment. An excerpt weighted towards active compounds, which were near 12% of everything screened. Calls come from the whole dose curve; as a rule, active = well fitted curve in the direction sought with a large enough effect; inconclusive = small, poorly fitted or top-dose-only effect, or another doubt; inactive = no such curve, though single readings can be large; an effect the other way counts as inactive or inconclusive. Potency is the fitted concentration of half-maximal effect.

SMILES	Sfp inh	PLK1 PBD block	JMJD2A Tudor inh	HP1b chromo inh	BAZ2B block	G9a block
NNC(=O)c1sc2cc(C(F)(F)F)cnc2c1-c1cccs1	7%	-4%	-6%	43%	-10%	-18%
CS(=O)(=O)C1=NSC2=NC(=O)/C(=C\c3ccc(OS(=O)(=O)c4ccccc4)cc3)C(=N)N21	-6%	30µM*	u	-10%	50µM*	x
Cc1ccc(CNc2ncnc3c2c(-c2ccccc2)cn3-c2cccc(Cl)c2)cc1	x	x	-20%	8%	-3%	11%[59 µM]
O=C(CCC(=O)N1CCCC1)Nc1ccc(Cl)c(Cl)c1	12%	-21%	1%	25%	-2%	4%
COc1cccc(-c2nnc(NC(=O)C(C)C)o2)c1	13%	-15%	u	40%	79µM*	8.9µM*
O=C1C(=O)N(CCCN2CCOCC2)C(c2ccc(Cl)cc2)/C1=C(\O)c1ccc2c(c1)OCCO2 (stereo not given)	12%	24µM*	32µM*	11%	-27%	40µM*
COC(=O)[C@H](CCSC)NC(=O)C/C=C\[C@@H](C)[C@@H](CO)OC	19%	x	x	x	x	x
O=C(c1cc2ccccc2oc1=O)N(Cc1ccccc1F)C1CCS(=O)(=O)C1 (stereo not given)	8%	-6%	1%	26%	-20%	16%
COc1cccc2oc(-c3ccco3)cc(=O)c12	3%	21µM*	-8%	41%	-2%	5.6µM*
COc1ccc(NC(=O)c2cc(CN3C(=O)c4ccccc4C3=O)ccc2OC)cn1	-24%	27µM*	-7%[11.4 µM]	-1%	u	u
Cc1cc(-c2n[nH]c(=S)n2/N=C/c2ccc(C)s2)n[nH]1	-17%	-15%	7.9µM*	0%	u	1.8µM*
CCCCCCCCOc1ccc(C2OC34CCCCC3C(C#N)(C#N)C2(C#N)C(=N)O4)cc1 (stereo not given)	-10%	24µM*	-5%[11.4 µM]	191%	86%	u
Oc1cccc(C2c3[nH]c4ccccc4c3CCN2Cc2ccc3c(c2)CCO3)c1 (stereo not given)	10%	-2%	56µM*	-35%	45µM*	-44%
CC1(C(=O)NC2CCCCC2)Cc2ccccc2C(=O)N1Cc1ccc(Cl)cc1 (stereo not given)	x	x	1%	39%	4%	7%[59 µM]
O=C1C(=O)C(c2ccc(O)cc2O)Oc2cc(O)cc(O)c21 (stereo not given)	x	x	14µM*	u	x	x
NC(=O)C1CCN(c2oc(-c3ccc(F)cc3)nc2S(=O)(=O)c2ccccc2)CC1	x	2%	-6%	21%	-9%	-7%[12.7 µM]
Cc1sc(-c2ccccn2)nc1OC(=O)c1ccc(Cl)c(Cl)c1	-7%	-5%	-4%	19%	-1%	40µM*
CCc1cccc(C)c1NC(=O)C1CCCN1S(=O)(=O)c1cccc2nsnc12 (stereo not given)	x	x	-7%	31%	-13%	3%[59 µM]
CCN1CCN(c2oc(-c3ccccc3C)nc2S(=O)(=O)c2ccccc2)CC1	x	-10%	u	-29%	u	35µM*
Clc1ccc(Nc2nc(-c3ccncc3)cs2)cc1	x	-3%	-29%	-7%	x	x
CC(C)c1ccc(C(=O)Nc2cccc3cccnc23)cc1	x	x	112%	147%	120%	68%[59 µM]
COc1ccc2c(c1)[nH]c1c(=O)n(/N=C/c3ccc(OC)c(COc4ccccn4)c3)cnc12	8%	0%	79µM*	7%	4%	9%
Cc1cc(NCCCCCCCNc2cc(C)nc3cc([N+](=O)[O-])ccc23)c2ccc([N+](=O)[O-])cc2n1	x	1%	56µM*	71µM*	x	x
S=C(Nc1ccc(Nc2ccccc2)cc1)NC1CCCCCC1	u	u	20µM*	u	13µM*	16µM*
CC1(C)CC2(CCCN(C(=S)Nc3ccccc3)C2)CCO1 (stereo not given)	-2%	-14%	-1%	17%	-14%	23%
SMILES	Sfp inh	PLK1 PBD block	JMJD2A Tudor inh	HP1b chromo inh	BAZ2B block	G9a block
CCc1nc(SCC(=O)N2CCCCC2)c2c(=O)n(C)c(=O)n(C)c2n1	-29%	-18%	-22%	14%	-10%	x
Cc1ccccc1N1CC(C(=O)Nc2ccc(S(=O)(=O)NCC3CCCO3)cc2)CC1=O (stereo not given)	3%	u	89µM*	6%	0%	-3%
O=C1C=C(N(CCO)Cc2ccccc2)c2ccccc2C1=O	2%	-26%	-35%	u	u	50µM*
Cc1c(C(=O)NCc2ccc(F)cc2)sc(=O)n1Cc1ccccc1	x	8%	x	x	x	x
CC(=O)c1cccc(NC(=O)c2ccc(C)o2)c1	7%	30µM*	u	25%	-3%	1%
CCC(=O)c1ccc(OCC(=O)Nc2nc(C)cs2)cc1	x	1%	-14%	25%	x	x
Cc1ccc(-c2c3c(nc4sc(C(N)=O)c(N)c24)CCCC3)o1	32µM*	u	-18%[57.1 µM]	13%	u	45µM*
CC1CCCN(c2ncnc3c2cnn3-c2ccc(F)cc2)C1 (stereo not given)	x	x	52%	52%	76%	20%[59 µM]
CCOc1ccccc1NC(=O)CSc1nc2c(oc3ccccc32)c(=O)n1C(C)C	x	x	4%	38%	4%	14%[59 µM]
CC(CC(=O)Nc1ccc2c(c1)c(=O)n(C)n2Cc1ccc(F)cc1)C(F)(F)F (stereo not given)	x	-2%	x	x	x	x
N#CCN1CCC(c2cc(-c3ccco3)n[nH]2)CC1	11µM*	30µM*	-21%[11.4 µM]	u	-16%	-42%
O=C(OCC(=O)N1CCN(C(=O)c2ccco2)CC1)c1cc(-c2ccccc2)nc2ccccc12	-24%	-16%	u	-19%	u	u
CC(C)C[C@@H](CNCC(=O)[C@H](C)NC(=O)c1[nH]cnc1C(=O)N[C@@H](C)CN)NC(=O)c1nc[nH]c1C(=O)N[C@@H](CO)C(=O)O	x	-9%	89µM*	27%	x	x
C=CCSC1=C(C#N)C(c2ccccc2)CC(=O)N1 (stereo not given)	-29%	-13%	-24%	25%	6%	50µM*
Cc1c(C(=O)N2CCCCC2)c(S(=O)(=O)N2CCc3ccccc32)c(C)n1C	0%	-18%	-26%	11%	-7%	1%[0.0925 µM]
CC1Cn2c(nc(=O)c3c2NCN(CCc2ccccc2)C3)S1 (stereo not given)	1%	5%	-3%	42%	-4%	-19%
COc1ccc(-c2ccc3ncnc(NCc4cccs4)c3c2)cc1	x	x	-21%	x	x	x
O=C1CCc2cc(NS(=O)(=O)c3ccc([N+](=O)[O-])cc3)cc3c2N1CC3	x	-4%	-19%	21%	3%	45µM*
CCOC(=O)c1c(NC(=S)NNS(=O)(=O)c2ccc(Br)cc2)sc2c1CCCCC2	-2%	27µM*	-27%	0%	-4%	x
COc1cc(C(C)=O)ccc1OCCCN1CCC(Cc2ccccc2)CC1	-10%	-8%	u	u	56µM*	35µM*
COc1ccc(CCNC(=O)COC(=O)c2ccc(N3CCCC3=O)cc2)cc1	12%	51%	-2%	19%	-11%	7%
COc1ccc(C2=NS(=O)(=O)N(C)C(C(=O)NCc3ccc(F)cc3)=C2)cc1OC	6%	-6%	-29%	20%	-1%	-15%
